Screening results deposited in PubChem BioAssay by National Center for Advancing Translational Sciences (NCATS).
This is a sample that favours compounds with a hit; in the whole collection about 2.3% have one here.
Lassa entry inh = qHTS for Inhibitors of binding or entry into cells for Lassa Virus | Lassa virus pseudotype entry inhibition, cell reporter | Potency, µM (doses to about 37.9 µM), usual class: inhibitors | hit rate 1.2% among 300,000; calls by dose curve; tested in HEK293 cells; note: nearly all actives have a fitted effect of over 50% in size
AmpC detergent = qHTS Inhibitors of AmpC Beta-Lactamase (assay with detergent) | AID 485294, 2010 | hit rate 0.041% among 370,000 | P00811 | Potency, µM (titrated, usually from 114 µM), actives largely listed as inhibitors | AmpC hydrolysis of nitrocefin, absorbance 480 nm, 0.01% Triton; note: nearly all actives have a fitted effect of over 25% in size
Target sequence (P00811 whole entry, looked up): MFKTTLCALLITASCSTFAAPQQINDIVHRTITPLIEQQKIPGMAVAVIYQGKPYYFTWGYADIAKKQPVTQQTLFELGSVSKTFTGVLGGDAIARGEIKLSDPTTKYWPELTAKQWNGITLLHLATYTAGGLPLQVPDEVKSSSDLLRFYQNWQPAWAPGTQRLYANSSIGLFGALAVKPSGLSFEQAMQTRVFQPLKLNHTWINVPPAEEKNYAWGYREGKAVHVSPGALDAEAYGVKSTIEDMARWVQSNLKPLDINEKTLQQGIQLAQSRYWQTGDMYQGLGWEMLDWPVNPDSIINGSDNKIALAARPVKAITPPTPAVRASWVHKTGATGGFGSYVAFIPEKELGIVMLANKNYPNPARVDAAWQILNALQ
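20 mM phosphate pH 7.0 + 0.01% (detergent screen) or 0.0001% Triton X-100; 5.3 nM AmpC reagent; cpd preinc 15 min RT; nitrocefin (800 uM stock) to start; A480 q20 s × 4 min; Activity was normalised to no-enzyme and no-compound control wells.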
AmpC inh no detg = qHTS Inhibitors of AmpC Beta-Lactamase (assay without detergent). P00811. AmpC nitrocefin hydrolysis, absorbance 480 nm, 0.0001% Triton. Potency, µM (doses to about 57.1 µM), most hits filed as inhibitors. hit rate 0.52% among 330,000. AID 485341, 2010; note: nearly all actives have a fitted effect of over 20% in size
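AmpC (5.3 nM in the dispensed reagent) in 20 mM phosphate pH 7.0 with 0.01% (detergent screen) or 0.0001% Triton X-100 was preincubated with compounds for 15 min at room temperature. Nitrocefin was then added from an 800 uM solution, and hydrolysis was followed at 480 nm.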
AMA1-RON2 inh = qHTS for Inhibitors of AMA1-RON; Towards Development of Antimalarial Drug Lead: Primary Screen; Plasmodium falciparum AMA1 (3D7) - RON2 peptide interaction; AlphaScreen AMA1-biotinylated RON2 peptide binding; Potency, µM (top dose mostly 58.2 µM), most hits filed as inhibitors; hit rate 0.2% among 360,000; note: nearly all actives have a fitted effect of over 45% in size
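AMA1 (3D7) with his tag at 25 nM final met compounds first, then biotinylated RON2 peptide at 25 nM; detection used donor plus acceptor beads, 10 µg/mL apiece, read by AlphaScreen after 30 min at room temperature.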
MARV entry inh = qHTS for inhibitors of binding or entry into cells for Marburg Virus. Marburg virus pseudotyped entry inhibition, cell reporter. Potency, µM (top dose mostly 37.8 µM), usual class: inhibitors. hit rate 1.8% among 300,000. AID 540276, 2011; calls by dose curve; tested in HEK293 cells
Numbers stand for hits; n = inactive; u = inconclusive; x = not tested or not shown; [ ] = dose if it differs, or a comment. Unless noted, calls come from the whole dose curve; as a rule, active = well fitted curve in the direction sought with a large enough effect; inconclusive = small, poorly fitted or top-dose-only effect, or another doubt; inactive = no such curve, though single readings can be large; an effect the other way counts as inactive or inconclusive.

SMILES	Lassa entry inh	AmpC detergent	AmpC inh no detg	AMA1-RON2 inh	MARV entry inh
Cc1cccc(C(=O)Nc2cccc(C(=O)N/N=C/c3ccccn3)c2)c1	x	n	n	n	x
Cc1cc(C)nc(SC2=CS(=O)(=O)c3ccccc32)n1	u	n	n	n	4.47µM
COc1ccccc1/C=C/C=N/N1CCN(Cc2ccc(Cl)cc2)CC1	u	n	n	u	n
NC(=O)CSc1nc2scc(-c3ccco3)c2c(=O)n1-c1ccccc1	n	u	n	u	n
C[n+]1c(-c2ccccc2)cc2c(=Cc3ccccc3)c3ccccc3n21	7.94µM	x	x	15.8µM	u
O=C(/C=C/c1ccco1)NC(=S)Nc1cc(-c2nc3ccccc3s2)ccc1Cl	n	u	n	n	u
N#CC1=C(N)SC(N)=C(C#N)C1c1cccc(Oc2ccccc2)c1	n	n	25µM	n	n
Cc1cc(C)c(/C=C2/C(=O)Nc3ccccc32)[nH]1	x	x	x	x	n
N#C/C(=C\c1cccc(NC(=O)c2ccccc2Cl)c1)C(=O)NCCc1ccccc1	u	n	n	n	11.2µM
Cc1ccc(CN2CCC(CNc3ncnc4onc(-c5ccc(F)cc5)c34)CC2)cc1	n	n	x	x	x
CCOc1ccc(OCC)c(NC(=O)c2cc(S(=O)(=O)N3CCc4ccccc43)cn2C)c1	n	n	x	x	x
N#C/C(=C/c1ccc(-c2ccc(Br)cc2)o1)C(=O)NC1CCCCC1	u	n	n	n	u
O=S(=O)(NCC(c1ccco1)S(=O)(=O)c1cccs1)c1ccc(Cl)cc1 (stereo not given)	n	n	x	x	x
COc1ccc(/C=N\N2CCN(Cc3ccccc3Cl)CC2)cc1	x	n	n	n	x
COc1ccc(OC)c(NC2=C(c3ccccc3)C(=O)c3ccccc32)c1	n	n	x	x	u
c1coc(-c2nc(-c3ccco3)c(-c3ccco3)nc2-c2ccco2)c1	n	u	n	9.47µM	n
O=C(/C=C/c1ccc(O)c(O)c1)c1ccc(S(=O)(=O)N2CCCCCC2)cc1	n	u	25µM	n	n
Cc1ccc(N(CC(=O)NCc2ccc(F)cc2)C(=O)CCC(=O)Nc2ccccn2)cc1C	1.4µM	n	n	n	u
CCSc1nnc(-c2cccc(S(=O)(=O)N(CC)CC)c2)n1Cc1ccccc1	23.1µM	n	n	n	14.6µM
CCn1ncc(Br)c1C(=O)Nc1cccc(F)c1	n	n	n	n	n
Cc1ccc(C2=NN(C(=O)CSc3nc4ncc(Cl)cc4[nH]3)C(c3ccco3)C2)cc1 (stereo not given)	n	u	10µM	n	n
CCCCn1c(SCc2nc3ccccc3s2)nc2cc(S(N)(=O)=O)ccc21	u	n	n	n	1.83µM
O=C(CCN1C(=O)c2ccccc2Sc2ncccc21)Nc1ccc(F)cc1	n	n	x	x	x
C[C@@H]1CN(C2CCN(C(=O)c3ccccc3Cl)CC2)C[C@H](C)O1	x	x	x	x	n
Cc1cccc(N2CCN(C(=O)c3cn(CC(C)C)c(=O)c4c3c3ccccc3n4C)CC2)c1C	n	n	x	x	n
SMILES	Lassa entry inh	AmpC detergent	AmpC inh no detg	AMA1-RON2 inh	MARV entry inh
O=C(N/N=C/C(Br)=C/c1ccccc1)c1cc(-c2ccco2)[nH]n1	u	n	20µM	n	u
CCCCCCN1C=CC(=C2C(=O)c3ccccc3C2=O)C=C1	x	n	n	n	x
Cc1cccc(C(=O)Nc2nnc(SCc3cc(=O)n4cccc(C)c4n3)s2)c1	n	n	x	x	x
Cc1ccc(C(c2nnnn2CCc2ccccc2)N2CCC(C)CC2)cc1 (stereo not given)	u	n	n	n	u
CCSc1nnc(NC(=O)C(CC)(C(F)(F)F)C(F)(F)F)s1	13µM	n	n	n	u
O=C(O[C@@H]1OC2COC(=O)c3cc(O)c(O)c(O)c3-c3c(cc(O)c(O)c3O)C(=O)O[C@@H]([C@H]1O)[C@@H]2O)c1cc(O)c(O)c(O)c1	u	n	n	2.5µM	u
N#CC1=C(N)N2C(=C(C#N)C1c1cccc(Br)c1)Nc1ccccc12 (stereo not given)	u	n	n	n	n
COc1ccc(Cn2c(/C=C/c3ccccc3)nc3ccccc32)cc1	n	n	n	n	u
O=C(NCCCN1CCOCC1)c1cc2c(=O)[nH]c3ccccc3c2s1	n	n	n	n	10µM
CCn1c(-c2nonc2N)nc2c(C#CC(C)(C)O)nc(OC(CN)c3ccccc3)cc21 (stereo not given)	8.88µM	x	x	x	x
Cc1ccc(-c2c(C(=O)NCCc3ccccc3)oc(=O)c3ccccc23)cc1	n	n	x	x	n
COc1ccc(NC(=O)C2C3C=CC4(O3)C2C(=O)N(CCN2CCCCC2)C4C(=O)NC2CCCC(C)C2C)cc1 (stereo not given)	n	n	n	n	5µM
CCCCN(CC)CCNC(=O)c1cc2c(=O)[nH]c3ccc(C)cc3c2s1	u	n	n	n	5µM
COc1cc(OC)c(-c2nnc3n(CCc4ccccc4)c(=O)c4ccccc4n23)cc1OC	x	n	n	x	x
